# The supplement of paper PMC10849652
# The full data set covers some 7,900 targets. This sample favours those with a hit. About 0.6% of all pairs of compound and target were hits. Unmarked numbers belong to inactive results.
# Legend:
# Assay in all cases: log2 fold change, soluble protein after heating vs DMSO (PISA); higher = thermal stabilisation; K562 cells, 10 uM, 30 min; active = over 0.2 and 3.5 SD of the protein, either way, in both replicates (recomputed)
# [1] = compound: CC1=C(C=C(C=C1)NC(=O)C2=CC(=CC=C2)C(C)(C)C#N)NC3=CC4=C(C=C3)N=CN(C4=O)C
# Outline: (§1)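 Soluble protein was defined as the supernatant after 21,000xg for 90 min. It came from K562 cells at 2×10^6 cells/mL given 10 μM compound for 30 min, heated in aliquots for 3 min across 48°C-58°C, pooled, and extracted in PBS with 0.5% NP-40 at 4°C, and was quantified by TMTpro 16plex LC-MS/MS with equalised channel sums. Thermal stability against control samples, from duplicates, is reported as log2 fold change.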
# [2] = compound: CC1=C(C=C(C=C1)NC(=O)C2=CC(=CC=C2)N(C)C)NC(=O)C3=CC=C(C=C3)O
# Outline: as §1
# [3] = compound: CC1=CC=C(C=C1)SC2=C3C=C(SC3=CN=C2)C(=O)N
# Outline: as §1
# [4] = compound: CCCCN(Cc1ccc(C(=O)NO)cc1)C(=O)Nc1ccccc1 [Nexturastat A]
# Outline: as §1
# [5] = compound: CCCS(=O)(=O)Nc1ccc(F)c(C(=O)c2c[nH]c3ncc(-c4ccc(Cl)cc4)cc23)c1F [vemurafenib]
# Outline: as §1
# [6] = compound: CCCS(=O)(=O)Nc1ccc(F)c(C(=O)c2c[nH]c3ncc(Cl)cc23)c1F
# Outline: as §1
# [7] = compound: CCCc1cc(C)[nH]c(=O)c1CNC(=O)c1cc(-c2ccnc(N3CCN(C)CC3)c2)cc2c1cnn2C(C)C
# Outline: as §1
# [8] = compound: CCN(CC)Cc1ccc2cc(COC(=O)Nc3ccc(C(=O)NO)cc3)ccc2c1 [givinostat]
# Outline: as §1
# [9] = compound: CCN(CCCOc1ccc2c(Nc3cc(CC(=O)Nc4cccc(F)c4)[nH]n3)ncnc2c1)CCOP(=O)(O)O [barasertib]
# Outline: as §1
# [10] = compound: CC[C@@H]1C(=O)N(C)c2cnc(Nc3ccc(C(=O)NC4CCN(C)CC4)cc3OC)nc2N1C1CCCC1
# Outline: as §1
# [11] = compound: CC[C@@H]1C(=O)N(C)c2cnc(Nc3ccc(C(=O)N[C@H]4CC[C@H](N5CCN(CC6CC6)CC5)CC4)cc3OC)nc2N1C(C)C [volasertib]
# Outline: as §1
# [12] = compound: CC[C@H](C)N1C=C(C2=C(C=C(C=C21)C3=CN=C(C=C3)N4CCNCC4)C(=O)NCC5=C(C=C(NC5=O)C)C)C
# Outline: as §1
# [13] = compound: CC[C@H](C)[C@@H](C(=O)N[C@@H]([C@@H](C)O)C(=O)N[C@@H](CC(C)C)C(=O)[C@]1(CO1)C)NC(=O)[C@H]([C@@H](C)CC)N(C)C(=O)C [epoxomicin]
# Outline: as §1
# [14] = compound: CCn1c(C(=O)N(C2CC2)C2CC2)cc2c3c(ncn3C)c(Nc3cc(C)n(C)n3)nc21
# Outline: as §1
# [15] = compound: CN(C)CC(=O)Nc1ccc2[nH]c(=O)c3ccccc3c2c1
# Outline: as §1
# [16] = compound: CN(CCOC1=CC=C(C=C1)C[C@H]2C(=O)NC(=O)S2)C3=CC=CC=N3 (racemic) [rosiglitazone]
# Outline: as §1
# [17] = compound: CN1C2=C(C3=C1C(=O)N(N=C3)CC4=CC(=CC=C4)N)SC(=C2)S(=O)C
# Outline: as §1
# [18] = compound: CC1=NC(=CC=C1)C2=C(N=C(N2)C(C)(C)C)C3=CC4=NC=CN=C4C=C3
# Outline: as §1
# [19] = compound: CCn1cc(-c2ccnc3[nH]c(-c4cccc(CN(C)C)c4)cc23)c(-c2ccc(NC(=O)N(C)C)cc2)n1
# Outline: as §1
# [20] = compound: CN1CCC(CNc2ccc3ncc(-c4cccc(OC(F)(F)F)c4)n3n2)CC1
# Outline: as §1
# Sequence of UniProt P21796 (P21796 whole entry, looked up): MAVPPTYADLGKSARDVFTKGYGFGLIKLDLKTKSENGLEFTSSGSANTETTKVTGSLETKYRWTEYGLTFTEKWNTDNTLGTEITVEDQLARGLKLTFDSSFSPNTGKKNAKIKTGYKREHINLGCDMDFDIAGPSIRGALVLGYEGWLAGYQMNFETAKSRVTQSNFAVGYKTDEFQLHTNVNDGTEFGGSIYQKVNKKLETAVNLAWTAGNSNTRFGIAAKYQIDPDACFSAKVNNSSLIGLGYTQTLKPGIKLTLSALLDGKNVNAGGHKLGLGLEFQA
# Sequence of UniProt Q9Y5K5 (Q9Y5K5 whole entry, looked up): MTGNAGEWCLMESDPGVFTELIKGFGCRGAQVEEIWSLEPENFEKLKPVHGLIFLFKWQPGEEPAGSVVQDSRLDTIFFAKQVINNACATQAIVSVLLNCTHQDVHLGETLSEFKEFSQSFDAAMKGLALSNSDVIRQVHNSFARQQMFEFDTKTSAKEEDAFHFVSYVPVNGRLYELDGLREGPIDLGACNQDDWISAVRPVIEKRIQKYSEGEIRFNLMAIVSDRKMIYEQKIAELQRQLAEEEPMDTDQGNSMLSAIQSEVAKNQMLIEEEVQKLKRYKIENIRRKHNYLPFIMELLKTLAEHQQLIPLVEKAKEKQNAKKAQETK
# Sequence of UniProt A6NIH7 (A6NIH7 whole entry, looked up): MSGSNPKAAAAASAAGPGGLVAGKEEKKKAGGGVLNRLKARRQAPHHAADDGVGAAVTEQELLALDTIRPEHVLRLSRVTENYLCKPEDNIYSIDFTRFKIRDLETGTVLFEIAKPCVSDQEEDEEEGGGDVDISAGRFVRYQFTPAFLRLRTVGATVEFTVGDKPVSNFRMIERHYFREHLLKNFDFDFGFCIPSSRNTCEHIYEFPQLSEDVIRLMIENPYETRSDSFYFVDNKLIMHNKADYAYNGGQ
# Sequence of UniProt P28908 (P28908 whole entry, looked up): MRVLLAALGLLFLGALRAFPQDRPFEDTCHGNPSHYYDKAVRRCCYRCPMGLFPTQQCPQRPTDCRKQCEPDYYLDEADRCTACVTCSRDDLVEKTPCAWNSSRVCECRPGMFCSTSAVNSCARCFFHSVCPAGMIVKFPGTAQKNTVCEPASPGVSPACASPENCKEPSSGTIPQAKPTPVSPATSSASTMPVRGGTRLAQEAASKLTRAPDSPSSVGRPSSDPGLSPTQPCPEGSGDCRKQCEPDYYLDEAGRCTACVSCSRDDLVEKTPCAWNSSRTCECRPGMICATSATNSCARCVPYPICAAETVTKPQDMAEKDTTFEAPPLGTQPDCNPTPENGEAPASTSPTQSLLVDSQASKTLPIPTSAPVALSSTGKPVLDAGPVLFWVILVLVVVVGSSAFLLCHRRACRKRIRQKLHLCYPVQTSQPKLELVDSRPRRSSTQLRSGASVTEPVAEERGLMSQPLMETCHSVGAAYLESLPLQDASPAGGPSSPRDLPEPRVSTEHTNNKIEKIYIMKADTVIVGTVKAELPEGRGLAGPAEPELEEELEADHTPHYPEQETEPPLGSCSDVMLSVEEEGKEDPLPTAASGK
# Sequence of UniProt Q15906 (Q15906 whole entry, looked up): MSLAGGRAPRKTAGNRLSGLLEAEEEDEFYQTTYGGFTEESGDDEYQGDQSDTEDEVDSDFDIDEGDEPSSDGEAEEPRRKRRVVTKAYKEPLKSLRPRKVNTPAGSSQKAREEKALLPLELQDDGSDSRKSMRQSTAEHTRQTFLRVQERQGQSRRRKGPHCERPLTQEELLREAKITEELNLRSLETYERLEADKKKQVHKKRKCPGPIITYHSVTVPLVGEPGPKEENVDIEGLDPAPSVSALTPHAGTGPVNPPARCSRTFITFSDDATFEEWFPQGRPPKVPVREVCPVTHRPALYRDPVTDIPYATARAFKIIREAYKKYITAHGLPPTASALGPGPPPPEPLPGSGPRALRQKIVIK
# Sequence of UniProt Q9C037 (Q9C037 whole entry, looked up): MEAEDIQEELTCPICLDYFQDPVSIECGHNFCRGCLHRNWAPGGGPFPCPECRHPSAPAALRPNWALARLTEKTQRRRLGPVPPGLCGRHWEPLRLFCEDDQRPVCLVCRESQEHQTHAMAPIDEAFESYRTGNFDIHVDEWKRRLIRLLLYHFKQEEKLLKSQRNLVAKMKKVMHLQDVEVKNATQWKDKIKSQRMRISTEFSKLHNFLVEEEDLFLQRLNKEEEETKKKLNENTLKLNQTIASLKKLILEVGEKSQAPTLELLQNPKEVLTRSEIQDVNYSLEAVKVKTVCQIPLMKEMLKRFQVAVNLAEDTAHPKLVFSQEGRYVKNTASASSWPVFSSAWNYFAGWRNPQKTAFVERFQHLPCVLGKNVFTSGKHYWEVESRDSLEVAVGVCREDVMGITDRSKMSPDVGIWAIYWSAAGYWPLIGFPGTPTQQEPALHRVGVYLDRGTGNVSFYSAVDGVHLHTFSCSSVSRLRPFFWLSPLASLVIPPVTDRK
# Sequence of UniProt Q9H4I3 (Q9H4I3 whole entry, looked up): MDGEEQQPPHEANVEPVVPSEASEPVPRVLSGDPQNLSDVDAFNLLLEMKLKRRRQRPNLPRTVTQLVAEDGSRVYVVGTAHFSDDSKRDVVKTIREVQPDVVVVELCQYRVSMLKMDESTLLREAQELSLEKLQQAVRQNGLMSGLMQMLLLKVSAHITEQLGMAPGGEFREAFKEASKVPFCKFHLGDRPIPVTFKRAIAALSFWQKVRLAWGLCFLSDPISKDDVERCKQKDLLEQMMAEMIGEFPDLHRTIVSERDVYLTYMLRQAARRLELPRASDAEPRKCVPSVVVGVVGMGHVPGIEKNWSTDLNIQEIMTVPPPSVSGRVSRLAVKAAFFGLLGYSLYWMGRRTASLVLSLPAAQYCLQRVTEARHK
# Sequence of UniProt Q9NX01 (Q9NX01 whole entry, looked up): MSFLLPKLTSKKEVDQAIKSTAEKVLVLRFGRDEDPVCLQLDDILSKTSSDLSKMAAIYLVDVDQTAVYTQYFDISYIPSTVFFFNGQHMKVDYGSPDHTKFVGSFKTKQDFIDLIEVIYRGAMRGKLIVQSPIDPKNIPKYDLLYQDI
# Sequence of UniProt Q86Y07 (Q86Y07 whole entry, looked up): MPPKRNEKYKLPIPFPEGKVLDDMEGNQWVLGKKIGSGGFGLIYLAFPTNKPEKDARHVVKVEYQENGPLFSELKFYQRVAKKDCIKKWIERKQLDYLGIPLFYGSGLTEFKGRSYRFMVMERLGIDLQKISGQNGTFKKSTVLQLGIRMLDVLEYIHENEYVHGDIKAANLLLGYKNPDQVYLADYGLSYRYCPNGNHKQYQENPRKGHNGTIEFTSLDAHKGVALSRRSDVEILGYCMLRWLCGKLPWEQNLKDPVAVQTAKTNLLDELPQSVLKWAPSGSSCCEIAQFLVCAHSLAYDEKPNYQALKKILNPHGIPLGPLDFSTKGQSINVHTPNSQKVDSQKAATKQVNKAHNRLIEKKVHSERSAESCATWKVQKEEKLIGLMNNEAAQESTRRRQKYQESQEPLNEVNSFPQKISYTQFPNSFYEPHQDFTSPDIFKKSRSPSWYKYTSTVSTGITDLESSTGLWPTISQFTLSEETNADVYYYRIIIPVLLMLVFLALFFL
# Sequence of UniProt Q99816 (Q99816 whole entry, looked up): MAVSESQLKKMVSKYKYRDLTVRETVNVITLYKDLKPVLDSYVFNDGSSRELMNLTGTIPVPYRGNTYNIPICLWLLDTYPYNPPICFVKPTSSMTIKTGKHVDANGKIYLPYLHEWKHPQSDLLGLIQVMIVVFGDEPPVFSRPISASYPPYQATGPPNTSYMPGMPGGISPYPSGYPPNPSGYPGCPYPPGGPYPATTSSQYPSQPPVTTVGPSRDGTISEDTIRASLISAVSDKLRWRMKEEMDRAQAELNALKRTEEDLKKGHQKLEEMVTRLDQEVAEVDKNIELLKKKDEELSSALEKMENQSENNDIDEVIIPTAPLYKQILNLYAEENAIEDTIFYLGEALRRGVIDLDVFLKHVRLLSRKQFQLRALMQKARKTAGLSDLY
# Sequence of UniProt Q6NXR4 (Q6NXR4 whole entry, looked up): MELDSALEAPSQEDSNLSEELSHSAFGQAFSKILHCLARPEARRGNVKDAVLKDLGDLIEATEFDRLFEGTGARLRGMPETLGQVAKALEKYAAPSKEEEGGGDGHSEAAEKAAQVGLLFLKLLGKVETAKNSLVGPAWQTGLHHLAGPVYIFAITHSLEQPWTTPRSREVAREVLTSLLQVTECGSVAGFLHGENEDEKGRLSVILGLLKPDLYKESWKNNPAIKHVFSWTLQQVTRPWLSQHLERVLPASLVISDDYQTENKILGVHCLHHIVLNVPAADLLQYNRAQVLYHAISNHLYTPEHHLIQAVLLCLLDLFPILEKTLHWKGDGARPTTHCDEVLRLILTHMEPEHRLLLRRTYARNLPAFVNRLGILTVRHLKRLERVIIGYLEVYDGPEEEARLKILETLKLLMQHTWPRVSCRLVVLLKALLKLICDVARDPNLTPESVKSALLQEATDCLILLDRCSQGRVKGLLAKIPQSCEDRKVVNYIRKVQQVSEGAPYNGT
# Sequence of UniProt Q7Z7N9 (Q7Z7N9 whole entry, looked up): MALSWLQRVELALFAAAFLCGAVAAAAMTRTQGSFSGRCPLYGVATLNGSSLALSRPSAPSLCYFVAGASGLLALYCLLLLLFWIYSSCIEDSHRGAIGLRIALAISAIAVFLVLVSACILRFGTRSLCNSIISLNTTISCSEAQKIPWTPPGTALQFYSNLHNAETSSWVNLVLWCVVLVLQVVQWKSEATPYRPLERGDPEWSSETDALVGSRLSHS
# Sequence of UniProt Q5BJH2 (Q5BJH2 whole entry, looked up): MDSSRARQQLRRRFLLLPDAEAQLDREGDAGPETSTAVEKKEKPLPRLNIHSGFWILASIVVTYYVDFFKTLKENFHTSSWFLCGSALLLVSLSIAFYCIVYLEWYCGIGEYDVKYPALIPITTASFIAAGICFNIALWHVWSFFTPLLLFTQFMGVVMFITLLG
Target,log2 fold change [1],log2 fold change [2],log2 fold change [3],log2 fold change [4],log2 fold change [5],log2 fold change [6],log2 fold change [7],log2 fold change [8],log2 fold change [9],log2 fold change [10],log2 fold change [11],log2 fold change [12],log2 fold change [13],log2 fold change [14],log2 fold change [15],log2 fold change [16],log2 fold change [17],log2 fold change [18],log2 fold change [19],log2 fold change [20]
VPS72 isoform 2 (UniProt Q15906),-0.051,0.196,0.05,-0.17,0.025,-0.028,-0.042,-0.014,0.001,-0.261,0.135,-0.072,-0.107,0.101,-0.052,0.041,0.043,–,–,–
TRAM1 (UniProt Q15629),0.024,-0.063,-0.006,0.005,0.027,0.02,-0.101,0.028,0.015,-0.216,-0.161,0.031,0.008,-0.004,0.062,0.095,-0.001,0.048,0.066,-0.759 (active)
TXNL4B (UniProt Q9NX01),-0.037,-0.088,-0.002,–,0.453 (active),0.024,-0.06,0.014,0.306,0.075,-0.111,-0.036,–,-0.015,0.186,0.056,0.051,-0.04,-0.069,-0.053
UCHL5 (UniProt Q9Y5K5),0.014,-0.07,0.019,0.048,0.075,0.08,0.003,0.057,0.024,-0.113,-0.295 (active),0.074,0.116,-0.017,0.04,0.03,-0.003,0.053,-0.028,-0.099
TNFRSF8 (UniProt P28908),-0.047,0.01,-0.076,0.008,-0.028,-0.015,0.031,-0.007,-0.006,0.134,0.011,-0.034,0.016,-0.003,0.009,-0.011,-0.051,-0.005,-0.016,0.201
VDAC1 (UniProt P21796),-0.025,0.02,0.025,-0.028,0.015,0.018,-0.005,-0.001,-0.017,0.019,0.063,-0.013,0.012,0.023,-0.005,–,-0.022,0.012,-0.009,0.055
WDR7 (UniProt Q9Y4E6),-0.029,-0.008,-0.016,-0.216,0.091,0.083,0.202,0.067,0.03,-0.09,-0.415 (active),0.027,-0.007,-0.085,0.279,0.082,0.034,-0.025,-0.007,-0.199
UBA52 (UniProt P62987),-0.046,0.024,-0.107,0.281,-0.212,-0.165,0.205,-0.06,0.044,0.227,0.572,–,-0.29,0.071,-0.256,-0.151,–,-0.16,0.351,0.369
TRIM4 (UniProt Q9C037),-0.031,0.023,-0.029,0.1,-0.297,-0.041,0.046,-0.086,0.011,0.01,-0.042,0.178,0.111,0.063,0.03,0.021,–,-0.076,-0.069,0.294
VRK2 (UniProt Q86Y07),-0.072,-0.05,0.01,0.04,0.006,0.044,0.025,0.03,0.01,0.034,-0.049,0.054,0.021,-0.072,-0.009,0.019,-0.04,0.015,-0.005,0.229 (active)
TMEM128 (UniProt Q5BJH2),-0.023,-0.006,-0.005,0.021,-0.279,0.052,–,0.249,-0.004,-0.076,-0.005,0.015,0.003,0.006,0.149,0.032,-0.033,-0.054,–,–
TRABD (UniProt Q9H4I3),0.014,-0.017,-0.005,-0.03,0.125,-0.06,0.147,-0.041,0.031,0.245,0.215,0,-0.004,0.128,0.029,0.001,–,-0.133,-0.108,0.228
TMEM179B (UniProt Q7Z7N9),-0.233,-0.003,0.011,0.378,–,0.053,-0.021,-0.118,0.045,0.05,0.052,0.029,-0.44 (active),0.026,–,-0.027,–,0.027,0.039,-0.128
TTI2 (UniProt Q6NXR4),0.021,-0.039,0.024,0.113,0.047,0.06,-0.018,0.135,-0.028,-0.173,-0.414 (active),0.021,0.085,-0.016,0.09,-0.01,0.03,0.023,–,–
UNC119B (UniProt A6NIH7),0.293,-0.057,0.241,–,0.023,-0.047,-0.108,0.12,-0.029,-0.168,0.066,-0.224,–,-0.134,-0.023,0.001,0.004,-0.017,-0.104,0.047
UCHL5 isoform 3 (UniProt Q9Y5K5),-0.09,-0.145,0.048,0.07,-0.02,0.243,0.047,0.056,0.048,-0.008,-0.617 (active),0.126,0.293,0.107,0.074,0.062,–,-0.213,–,–
TSG101 (UniProt Q99816),0,-0.011,-0.001,-0.017,0.021,0.024,-0.057,0.035,0.046,-0.137,-0.268 (active),0.036,0.065,-0.011,0.002,0.023,-0.018,0.025,-0.021,-0.124
